From paper PMC5892938, “SARNAclust: Semi-automatic detection of RNA protein binding motifs from immunoprecipitation data”
Over roughly 11,000 sequences, “log2 fold change” has its median near 0.00022; the highest 2% begin near 0.34. Some of the results follow.

Target: GST-SBP-SLBP (stem-loop binding protein) (Homo sapiens, UniProt Q14493 1-270)
Assay: targeted RNA Bind-n-Seq; RBNS binding buffer: 25 mM Tris pH 7.5, 150 mM KCl, 3 mM MgCl2, 0.1% Tween, 0.5 mg/mL BSA, 1 mM DTT; 27 nM protein, 750 pM RNA pool; temperature not stated; high values mean tight binding
Settings: protein: recombinant; tags: N-terminal GST and SBP (pGEX6P1-SBP); structured_RNA
Outline: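 A designed RNA oligo pool, transcribed with T7, was present at 750 pM and incubated in RBNS binding buffer with 27 nM of GST-SBP-tagged protein that had been expressed in Rosetta(DE3) pLysS E. coli and purified with glutathione. After reverse transcription with a 10-nucleotide barcoded primer and PCR, the bound RNA was sequenced as 200-cycle paired-end reads on a MiSeq. Each sequence's binding signal is the DEseq binary-logarithm fold change in read counts, computed after joining reads with FLASH, aligning with HISAT2 and collapsing by barcode.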

Sequence | binding signal
GGUCACGUCUCAAUCAACUCUUCUUCCAGGGAAACCCCUGGUAAUCUCAACAGCUCGCAGUCAAG | 0.352 ± 0.266 log2 fold change
GGUCACGUCUCAAUCAACUCUUCUUCCAGGGAAAACCCUGGCAAACUCAACAGCUCGCAGUCAAG | 0.378 ± 0.272 log2 fold change
GGUCACGUCUCAAUCAACUCAGUCCCCAGGGAAACCCCUGGUAUUUUCAACAGCUCGCAGUCAAG | 0.335 ± 0.368 log2 fold change
GGUCACGUCUCAAUCAACUCAGUCCCCAGGGAAAACCCUGGUUUUUUCAACAGCUCGCAGUCAAG | 0.518 ± 0.357 log2 fold change
GGUCACGUCUCAAUCAACUCUACUUCCAGGGAAAACCCUGGCAAACUCAACAGCUCGCAGUCAAG | 0.31 ± 0.258 log2 fold change
GGUCACGUCUCAAUCAACUCAGUUUCCAGGGAAAUCCCUGGUUUAUUCAACAGCUCGCAGUCAAG | 0.33 ± 0.289 log2 fold change
GGUCACGUCUCAAUCAACUCAGUCUCCAGGGAAACCCCUGGUUUAUUCAACAGCUCGCAGUCAAG | 0.458 ± 0.335 log2 fold change
GGUCACGUCUCAAUCAACUCUAAGGAGGGGGGGAAAACCCCUUUACCCUCAUCAUCAACAGCUCGCAGUCAAG | 0.486 ± 0.425 log2 fold change
GGUCACGUCUCAAUCAACUCUCAGGAGGGGGGGAAAACCCCUUUACCCUCAUCGUCAACAGCUCGCAGUCAAG | 0.309 ± 0.421 log2 fold change
GGUCACGUCUCAAUCAACUCUAAGGAGGGGGGGAAAACCCCUUUACCCUCACACUCAACAGCUCGCAGUCAAG | 0.396 ± 0.454 log2 fold change
GGUCACGUCUCAAUCAACUCAACUGAGGGGGGGAAAACCCCUUUACCCUCCACAUCAACAGCUCGCAGUCAAG | 0.388 ± 0.423 log2 fold change
GGUCACGUCUCAAUCAACUCAACUGAGGGGGGGAAAACCCCUUUACCCUCCAAAUCAACAGCUCGCAGUCAAG | 0.448 ± 0.446 log2 fold change
GGUCACGUCUCAAUCAACUCUCCAGAGGGGGGGAAAACCCCUUUACCCUCAACAUCAACAGCUCGCAGUCAAG | 0.304 ± 0.431 log2 fold change
GGUCACGUCUCAAUCAACUCCCAAGAGGGGGGGAAAACCCCUUUACCCUCGUAAUCAACAGCUCGCAGUCAAG | 0.444 ± 0.442 log2 fold change
GGUCACGUCUCAAUCAACUCCCAAGAGGGGGGGAAAACCCCUUUACCCUCACUCUCAACAGCUCGCAGUCAAG | 0.558 ± 0.444 log2 fold change
GGUCACGUCUCAAUCAACUCAAUAGAGGGGGGGAAAACCCCUUUACCCUCCCAAUCAACAGCUCGCAGUCAAG | 0.325 ± 0.459 log2 fold change
GGUCACGUCUCAAUCAACUCUUACGAGGGGGGGAAAACCCCUUUACCCUCAAAUUCAACAGCUCGCAGUCAAG | 0.37 ± 0.399 log2 fold change
GGUCACGUCUCAAUCAACUCUUACGAGGGGGGGAAAACCCCUUUGCCCUCAACAUCAACAGCUCGCAGUCAAG | 0.326 ± 0.377 log2 fold change
GGUCACGUCUCAAUCAACUCUCACGAGGGGGGGAAAACCCCUUUACCCUCAAAUUCAACAGCUCGCAGUCAAG | 0.315 ± 0.408 log2 fold change
GGUCACGUCUCAAUCAACUCUUACGAGGGGGGGAAAACCCCUUUGCCCUCAAAUUCAACAGCUCGCAGUCAAG | 0.347 ± 0.395 log2 fold change
GGUCACGUCUCAAUCAACUCUUCAGAGGGGGGGAAAACCCCUUUACCCUCCUAAUCAACAGCUCGCAGUCAAG | 0.368 ± 0.433 log2 fold change
GGUCACGUCUCAAUCAACUCUUCAGAGGGGGGGAAAACCCCUUUACCCUCCGUUUCAACAGCUCGCAGUCAAG | 0.44 ± 0.434 log2 fold change
GGUCACGUCUCAAUCAACUCGUUUUCAGGAGUUUACUCCUGCUUAUUCAACAGCUCGCAGUCAAG | 0.329 ± 0.222 log2 fold change
GGUCACGUCUCAAUCAACUCACAAGAGGGGGGGAAAACCCCUUUGCCCUCGAUAUCAACAGCUCGCAGUCAAG | 0.468 ± 0.396 log2 fold change
GGUCACGUCUCAAUCAACUCAAAAGAGGGGGGGAAAACCCCUUUGCCCUCGAUAUCAACAGCUCGCAGUCAAG | 0.336 ± 0.363 log2 fold change

Sequence | binding signal
GGUCACGUCUCAAUCAACUCACAAGAGGGGGGGAAAACCCCUUUGCCCUCCGUAUCAACAGCUCGCAGUCAAG | 0.416 ± 0.404 log2 fold change
GGUCACGUCUCAAUCAACUCCCACGAGGGGGGGAAAACCCCUUUACCCUCAACCUCAACAGCUCGCAGUCAAG | 0.335 ± 0.423 log2 fold change
GGUCACGUCUCAAUCAACUCCCACGAGGGGGGGAAAACCCCUUUACCCUCACACUCAACAGCUCGCAGUCAAG | 0.366 ± 0.434 log2 fold change
GGUCACGUCUCAAUCAACUCCCACGAGGGGGGGAAAACCCCUUUACCCUCUCAAUCAACAGCUCGCAGUCAAG | 0.362 ± 0.418 log2 fold change
GGUCACGUCUCAAUCAACUCAAUCGAGGGGGGGAAAACCCCUUUGCCCUCAUCUUCAACAGCUCGCAGUCAAG | 0.419 ± 0.432 log2 fold change
GGUCACGUCUCAAUCAACUCAAACGAGGGGGGGAAAACCCCUUUGCCCUCAUCUUCAACAGCUCGCAGUCAAG | 0.58 ± 0.399 log2 fold change
GGUCACGUCUCAAUCAACUCCUCAGAGGGGGGGAAAACCCCUUUACCCUCAAUAUCAACAGCUCGCAGUCAAG | 0.394 ± 0.424 log2 fold change
GGUCACGUCUCAAUCAACUCCUCAGAGGGGGGGAAAACCCCUUUACCCUCGUCCUCAACAGCUCGCAGUCAAG | 0.382 ± 0.44 log2 fold change
GGUCACGUCUCAAUCAACUCAAUAGAGGGGGGGAAAACCCCUUUACCCUCAAACUCAACAGCUCGCAGUCAAG | 0.319 ± 0.424 log2 fold change
GGUCACGUCUCAAUCAACUCAACAGAGGGGGGGAAAACCCCUUUACCCUCAAUAUCAACAGCUCGCAGUCAAG | 0.362 ± 0.427 log2 fold change
GGUCACGUCUCAAUCAACUCCCUCGAGGGGGGGAAAACCCCUUUACCCUCAUCGUCAACAGCUCGCAGUCAAG | 0.532 ± 0.391 log2 fold change
GGUCACGUCUCAAUCAACUCCCUCGAGGGGGGGAAAACCCCUUUACCCUCAUUAUCAACAGCUCGCAGUCAAG | 0.395 ± 0.38 log2 fold change
GGUCACGUCUCAAUCAACUCUAUCCCCAGGGAAAUCCCUGGUAUAUUCAACAGCUCGCAGUCAAG | 0.333 ± 0.304 log2 fold change
GGUCACGUCUCAAUCAACUCUAUUCCCAGGGAAAGCCCUGGUAUUCUCAACAGCUCGCAGUCAAG | 0.307 ± 0.273 log2 fold change
GGUCACGUCUCAAUCAACUCAAUCCCCAGGGAAAGCCCUGGUAUUCUCAACAGCUCGCAGUCAAG | 0.378 ± 0.274 log2 fold change
GGUCACGUCUCAAUCAACUCUAUUCCCAGGGAAAGCCCUGGCUAUCUCAACAGCUCGCAGUCAAG | 0.342 ± 0.296 log2 fold change
GGUCACGUCUCAAUCAACUCUAUCCCCAGGGAAAGCCCUGGUAUAUUCAACAGCUCGCAGUCAAG | 0.366 ± 0.305 log2 fold change
GGUCACGUCUCAAUCAACUCUAUUCCCAGGGAAAGCCCUGGUAUUUUCAACAGCUCGCAGUCAAG | 0.387 ± 0.281 log2 fold change
GGUCACGUCUCAAUCAACUCUUUUCCCAGGGAAAUCCCUGGCAUACUCAACAGCUCGCAGUCAAG | 0.334 ± 0.22 log2 fold change
GGUCACGUCUCAAUCAACUCUUUUUCCAGGGAAACCCCUGGCAUACUCAACAGCUCGCAGUCAAG | 0.44 ± 0.276 log2 fold change
GGUCACGUCUCAAUCAACUCAAGUCCCAGGGAAAACCCUGGCAAUUUCAACAGCUCGCAGUCAAG | 0.381 ± 0.341 log2 fold change
GGUCACGUCUCAAUCAACUCUUCUUCCAGGGAAAUCCCUGGCAUACUCAACAGCUCGCAGUCAAG | 0.399 ± 0.235 log2 fold change
GGUCACGUCUCAAUCAACUCAAUCCCCAGGGAAAACCCUGGCUAUUUCAACAGCUCGCAGUCAAG | 0.338 ± 0.272 log2 fold change
GGUCACGUCUCAAUCAACUCAUCUCCCAGGGAAAACCCUGGUAUAUUCAACAGCUCGCAGUCAAG | 0.374 ± 0.346 log2 fold change
